According to PubChem BioAssay (NCATS):
Records with an inconclusive call do not appear. Active and inactive are the calls of the source. Calls come from the whole dose curve; as a rule, active = well fitted inhibition curve with a large enough effect; inconclusive = small, poorly fitted or top-dose-only effect; inactive = flat fitted curve, though single readings scatter.

Test system: HEK293
Assay: Cytotoxic Profiling of Annotated Libraries Using Quantitative High-Throughput Screening (AID 1296008); note: nearly all actives have a fitted effect of over 60% in size
Details: Five cell lines viability, CellTiter-Glo ATP luminescence, 48-72 h; max response: active compounds read low
Outline: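 Cytotoxicity was measured as CellTiter-Glo ATP luminescence, read after 10 min at room temperature. Compound treatment of the cells lasted 48 or 72 hr at 37 degrees Celsius in a qHTS format.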
% is set by controls: 0 for no effect and ±100 for the full control effect; potency is the fitted concentration of half-maximal effect.

| SMILES | Potency | max response | outcome |
| --- | --- | --- | --- |
| CC(=O)SCC(=O)c1ccc(NS(=O)(=O)c2ccc(OCCCN(C)C)cc2)nc1 | 7.31 µM (active) |  |  |
| COc1ccc(C2=N[C@@H](c3ccc(Cl)cc3)[C@@H](c3ccc(Cl)cc3)N2C(=O)N2CCNC(=O)C2)c(OC(C)C)c1 |  | -29% (inactive) |  |
| Nc1ccccc1N | 17.2 µM (active) |  |  |
| CC(C)(C)c1ccc(S(=O)(=O)NCc2ccc(C(=O)Nc3cccnc3)cc2)cc1 | 0.326 µM (active) |  |  |
| C=CC(C)(C)c1[nH]c2cc3c(cc2c1CC1NC(=O)C2CCCN2C1=O)C=CC(C)(C)O3 (stereo not drawn) |  |  | inactive |
| Cn1cc(S(=O)(=O)c2ccc(Cl)cc2)c2cccc(N3CCNCC3)c21 | 6.51 µM (active) |  |  |
| CC(=O)O[C@H]1C(=O)[C@@]2(C)[C@H]([C@H](OC(=O)c3ccccc3)[C@]3(O)C[C@H](OC(=O)[C@H](O)[C@@H](NC(=O)c4ccccc4)c4ccccc4)C(C)=C1C3(C)C)[C@]1(OC(C)=O)CO[C@@H]1C[C@@H]2O | 0.0055 µM (active) |  |  |
| O=C(Nc1ccc(Cl)cc1F)c1ccccc1O | 16.4 µM (active) |  |  |
| CNCc1ccc(-c2cc(-c3nc(-c4ccc(S(=O)(=O)C(C)C)cc4)cnc3N)on2)cc1 | 1.16 µM (active) |  |  |
| C[C@@]1(O)[C@H](O)[C@@H](CO)O[C@H]1n1ccc(N)nc1=O |  |  | inactive |
| C/C(=C\CCC(C)CCO)C(=O)OC1(C)CCC2C(C(=O)O)=COC(OC3OC(CO)C(O)C(O)C3O)C21 (stereo not drawn) |  |  | inactive |
| COc1c2cc(c(O)c1OC)-c1cc(ccc1O)CCC(O)CCCC2 (stereo not drawn) |  | 1.1% (inactive) |  |
| COC(=O)C12C(=O)C(C)=C(O)C1(C)C(C)=CC1C3(CO)CCC(O)C(C)(C)C3CCC12C (stereo not drawn) |  | 1.96% (inactive) |  |
